Structures can show the parent of a compound that is named as a salt.
Test system: MDA-MB-468
Experiment: phospho-S6 immunofluorescence (DAPI-normalised), per-plate z-score; higher = higher phospho-S6 signal (less pathway suppression)
Conditions: 24 h
Method: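 GPCR-targeted compound library (MedChemExpress HY-L006) tested on MDA-MB-468 PTEN-null TNBC cells in 384-well plates at 0.1, 1 or 10 uM, combined with vehicle, GDC0941 450 nM or lapatinib 1 uM, for 24 h. Phospho-S6 (S240/244) immunofluorescence normalised to DAPI and expressed as a per-plate z-score; values are the mean of biological triplicates.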

Row | Compound | phospho-S6 immunofluorescence (z-score) (co-treatment: GDC0941 450 nM) | phospho-S6 immunofluorescence (z-score) (co-treatment: lapatinib 1 uM) | phospho-S6 immunofluorescence (z-score) (co-treatment: vehicle)
1 | Cc1sc(C)c(C(=O)NC2(c3ccc(C(=O)O)cc3)CC2)c1Cc1ccc(C(F)(F)F)cc1 (compound 10 µM) | -1.42 | -0.58 | 0.73
2 | Cn1c(=O)c2nc[nH]c2n(C)c1=O [Theophylline] (compound 10 µM) | 0.11 | 0.16 | 0.71
3 | CNC[C@H](O)c1cccc(O)c1 [(R)-(-)-Phenylephrine (hydrochloride)] (compound 10 µM) | 0.67 | 1.18 | 1.13
4 | NCCCCN(Cc1nc2ccccc2[nH]1)[C@H]1CCCc2cccnc21 [AMD-070 (hydrochloride)] (compound 10 µM) | -4.2 | -3.44 | -3.01
5 | CCCN(CCC)CCc1cccc2c1CC(=O)N2 [Ropinirole (hydrochloride)] (compound 10 µM) | 0.64 | 1.04 | 1.01
6 | CCOc1ccccc1OCCN[C@H](C)Cc1ccc(OC)c(S(N)(=O)=O)c1 [Tamsulosin] (compound 10 µM) | -1.32 | 0.1 | -0.53
7 | CN1CCN2c3ccccc3Cc3ccccc3C2C1 (stereo not drawn) [Mianserin (hydrochloride)] (compound 10 µM) | 1 | -0.76 | 1.67
8 | CN(C)CCCN1c2ccccc2CCc2ccc(Cl)cc21 [Clomipramine (hydrochloride)] (compound 10 µM) | -1.98 | -3.26 | -1.14
9 | COc1cc2c(cc1OC)CC(=O)N(CCCN(C)C[C@H]1Cc3cc(OC)c(OC)cc31)CC2 [Ivabradine (hydrochloride)] (compound 10 µM) | -0.44 | -0.13 | -0.38
10 | CN(C)C(=O)C(CCN1CCC(O)(c2ccc(Cl)cc2)CC1)(c1ccccc1)c1ccccc1 [Loperamide (hydrochloride)] (compound 10 µM) | -1.31 | -3.22 | -0.37
11 | CN(C)N(C)C(=O)[C@@]1(Cc2ccccc2)CCCN(C(=O)[C@@H](Cc2c[nH]c3ccccc23)NC(=O)C(C)(C)N)C1 [Anamorelin] (compound 10 µM) | -0.16 | -2.31 | 0.4
12 | COC(=O)N(C)c1c(N)nc(-c2nn(Cc3ccccc3F)c3ncccc23)nc1N [Riociguat] (compound 10 µM) | -0.84 | 0.03 | -0.56
13 | Nc1nc(CC(=O)Nc2ccc(CCNC[C@H](O)c3ccccc3)cc2)cs1 [Mirabegron] (compound 10 µM) | 0.91 | 1.75 | 0.56
14 | Cc1ccc(OCC(O)C(C)NC(C)C)c2c1CCC2 (stereo not drawn) [ICI 118,551 (hydrochloride)] (compound 10 µM) | 1.2 | -1.56 | 0.46
15 | NC(=O)[C@@H]1CCCC[C@@H]1C(=O)Nc1ccc(Cl)c(Cl)c1 (compound 10 µM) | 0.33 | -0.14 | 0.47
16 | O=C(CCCN1CC=C(n2c(=O)[nH]c3ccccc32)CC1)c1ccc(F)cc1 [Droperidol] (compound 10 µM) | -0.18 | 0.16 | 0.18
17 | O=C(CCCN1CCC(O)(c2ccc(Cl)cc2)CC1)c1ccc(F)cc1 [Haloperidol] (compound 10 µM) | 1.78 | -0.01 | 0.93
18 | CCCN[C@@H]1CCc2nc(N)sc2C1 [Dexpramipexole (dihydrochloride)] (compound 10 µM) | 1.16 | 0.15 | 0.4

Row | Compound | phospho-S6 immunofluorescence (z-score) (co-treatment: GDC0941 450 nM) | phospho-S6 immunofluorescence (z-score) (co-treatment: lapatinib 1 uM) | phospho-S6 immunofluorescence (z-score) (co-treatment: vehicle)
19 | CC[C@H](NC(=O)c1c(O)c(-c2ccccc2)nc2ccccc12)c1ccccc1 [Talnetant] (compound 10 µM) | 0.6 | 0.47 | 0.13
20 | Nc1nc(N)nc(-c2cc(Cl)ccc2Cl)n1 [Irsogladine] (compound 10 µM) | -0.7 | 0.22 | -1.11
21 | C[C@@](N)(C(=O)O)c1ccc(C(=O)O)cc1 (compound 10 µM) | 0.93 | 1 | 0.17
22 | CC[C@H](C)[C@H](NC(=O)[C@H](Cc1ccc(O)cc1)NC(=O)[C@@H](NC(=O)[C@H](CCCNC(=N)N)NC(=O)[C@@H](N)CC(=O)O)C(C)C)C(=O)N[C@@H](Cc1c[nH]cn1)C(=O)N1CCC[C@H]1C(=O)O [Angiotensin (1-7)] (compound 10 µM) | 0.11 | 0.71 | -0.4
23 | Cn1c(SCC(=O)N2CCC[C@H]2C(=O)Nc2ccccc2-c2ccccc2)nc2ccccc21 (compound 10 µM) | 0.08 | 1.59 | 0.81
24 | CC(C)N(CCCCOCC(=O)O)c1cnc(-c2ccccc2)c(-c2ccccc2)n1 (compound 10 µM) | 1.34 | 1.89 | 0.56
25 | CN(C)CCC(c1ccc(Br)cc1)c1ccccn1 (stereo not drawn) [Brompheniramine (maleate)] (compound 10 µM) | 0.58 | -0.17 | 0.3
26 | CNCC(O)c1ccc(O)c(O)c1 (racemic) [DL-Epinephrine] (compound 10 µM) | 1.29 | 5.47 | 4.64
27 | C[C@H](N)[C@H](O)c1cccc(O)c1 [Metaraminol (tartrate)] (compound 10 µM) | 0.64 | 0.89 | 0.73
28 | COc1ccccc1N1CCN(CCCCN2C(=O)c3ccccc3C2=O)CC1 [NAN-190 (hydrobromide)] (compound 10 µM) | 0.76 | -0.29 | 0.19
29 | C[C@@H](O[C@H]1OCCN(Cc2n[nH]c(=O)[nH]2)[C@H]1c1ccc(F)cc1)c1cc(C(F)(F)F)cc(C(F)(F)F)c1 [Aprepitant] (compound 10 µM) | -1.22 | -1.02 | 0.64
30 | CC(C)(C)C(=O)C(=Nc1ccc(Cl)cc1)NNc1ccc(Cl)cc1 (compound 10 µM) | -3.52 | -6.25 | -3.76
31 | CC1(C)O[C@@H]2C[C@H]3[C@@H]4C[C@H](F)C5=CC(=O)C=C[C@]5(C)[C@@]4(F)[C@@H](O)C[C@]3(C)[C@]2(C(=O)CO)O1 [Fluocinolone (Acetonide)] (compound 10 µM) | -0.92 | 0.83 | -0.53
32 | CCCN(CCc1cccs1)[C@H]1CCc2c(O)cccc2C1 [Rotigotine (Hydrochloride)] (compound 10 µM) | -0.16 | 0.3 | -0.63
33 | Cc1ccc(-c2n[nH]c3c2C(c2cccc(O)c2)N(c2ccc(C(=O)O)cc2)C3=O)cc1 (stereo not drawn) (compound 10 µM) | 0 | 0.5 | -0.12
34 | N=C(N)NC(=O)Cc1c(Cl)cccc1Cl [Guanfacine (hydrochloride)] (compound 10 µM) | 0.64 | 0.23 | 0.38
35 | CCC1(c2c[nH]cn2)Cc2ccccc2C1 [Atipamezole] (compound 10 µM) | 0.08 | -0.83 | 0.81
36 | NC(=O)CC[C@H](N)C(=O)O [L-Glutamine] (compound 10 µM) | -0.23 | -0.64 | -0.12

Reference: the supplement of paper PMC7411640
